# From ChEMBL document CHEMBL3988442, “University of Dundee, Small-Polar-MMV Screening Library” (2021)
# About 13,000 (27%) of roughly 48,000 compounds showed an effect of 50% or more. The list shows a part of the results.
# System: Wolbachia pipientis
# Assay: Anti-Wolbachia Cell-Based Screen
# Format: functional
# Design: scale not given: in the data most compounds retested in dose-response had high values
# Settings: 5 µM
row,Compound,Percent Effect [%]
1,Cc1ccc(C(=O)N(C)S(C)(=O)=O)cc1Cl,-6.894
2,CC(C)c1nnc2n1CCN(CC(=O)Nc1nncs1)C2,3.103
3,COc1cc(CNCc2ccnc(N3CCOCC3)c2)cc(OC)c1,97.96
4,Cc1oc(-c2ccc(F)cc2F)nc1CN1C[C@@H](C)O[C@@H](C)C1,30.19
5,CC(C)c1nnc2n1CCN(C(=O)COc1ccc(C(N)=O)cc1)C2,-6.982
6,Fc1ccc2[nH]c(C3CCCN3Cc3c[nH]cn3)nc2c1 (stereo not drawn),-35.05
7,COc1cccc(C(CO)NC(=O)Cc2cccc(C)c2)c1 (stereo not drawn),-8.321
8,O=C(Cc1ccccc1O)Nc1ccc(N2CCCC2)nc1,0.2058
9,CC(C)NC(=O)N1C[C@H]2C[C@H](C(=O)NCc3ccccc3)[C@@H](C1)O2,-9.895
10,CC(C)(C)c1noc(CCC(=O)N(CC2CCOC2)C2CC2)n1 (stereo not drawn),7.667
11,NC(=O)c1cnc(NC2CC2)nc1CCNC(=O)Cc1ccccc1,131.4
12,COCCc1noc(CN2C(=O)OC[C@@H]2C(C)C)n1,-4.227
13,Cc1nc(CN2CCOC(CNc3cccnn3)C2)cs1 (stereo not drawn),-1.722
14,O=S(=O)(CCCN1CCOC(Cn2cccn2)C1)c1ccccc1 (stereo not drawn),7.752
15,CC(=O)N1CCCCC1c1ncnn1-c1ccc2nc(C)sc2c1 (stereo not drawn),1.056
16,O=c1n(CCNCc2cccc3ccccc23)nc2ccccn12,89.88
17,CC(c1ccc(F)c(F)c1)N1CCN(Cc2nccn2C)CC1 (stereo not drawn),-0.152
18,CCC(=O)NCC(=O)Nc1c(C)cnn1Cc1cc(F)ccc1F,-6.238
19,CN(C)CCOCC1CN(C(=O)c2cscn2)Cc2ccnn2C1 (stereo not drawn),-0.6425
20,Cc1nsc(NC(=O)N2CCCCC2CCCO)n1 (stereo not drawn),3.459
21,Cc1ccc(-c2nc(CCNC(=O)NC3CCN(C)CC3)co2)cc1,-5.87
22,CC(C)NC(=O)NCCn1nc(C(F)(F)F)n(C)c1=O,-4.799
23,Cc1nc(C(C)(C)C)sc1C(=O)NCCn1cccn1,3.617
24,Cc1cnn(CC2CCCN2C(=O)c2ccc3[nH]c(=O)[nH]c3c2)c1 (stereo not drawn),143.3
25,Cc1oncc1C(=O)N1CC[C@@H]2[C@@H]1CC(=O)N2Cc1cccnc1.O=C(O)C(F)(F)F,95.81

row,Compound,Percent Effect [%]
1,Cc1nn(C)c(C)c1C1CCCN1C(=O)CCc1cscn1 (stereo not drawn),-3.183
2,COCC1CC2(CCN(C(=O)c3ccco3)CC2)CN1C(C)C.O=C(O)C(F)(F)F (stereo not drawn),111.9
3,CN(C)C(CNS(=O)(=O)c1cnn(C)c1)c1cccc(F)c1 (stereo not drawn),6.578
4,CC(=O)N(Cc1noc(C)n1)C1CCN(Cc2ncc(C(C)C)o2)C1 (stereo not drawn),142.1
5,CC(C)c1n[nH]c(C2CN(Cc3nnc(C4CC4)n3C)CCO2)n1 (stereo not drawn),4.048
6,CCn1cc(-c2nccnc2C2CCCN(C(C)=O)C2)cn1 (stereo not drawn),156.7
7,COCc1cc(N(C)Cc2c(C)nn(C)c2C)n2nccc2n1,12.12
8,O=C(NCc1nnc2ccccn12)N1CCOC(c2ccsc2)C1 (stereo not drawn),-11.65
9,CCOc1cc(CNC(=O)C(C#N)c2nc(C)cs2)ccc1OC(F)F (stereo not drawn),-3.55
10,COc1cccc(S(=O)(=O)NC(=O)CC2CCCC2)c1,9.946
11,CC(CCNC(=O)NCCc1ccncc1)c1ccccc1 (stereo not drawn),4.177
12,O=C(CN1CCCC1c1nc(-c2ccccn2)no1)N1CCNCC1 (stereo not drawn),2.337
13,Cc1cccc(C)c1OC1CCN(Cc2ccn(C)c(=O)c2)CC1,80.01
14,Cl.Cl.O[C@@H]1C[C@@](CNCC2CC2)(COc2cccnc2)C[C@@H]1O,-8.613
15,O=C(O)C(F)(F)F.O=C(O)C(F)(F)F.c1cncc(N2CCCC3(CCN(CCN4CCCC4)CC3)C2)c1,112
16,CNC(=O)C1CCCCN1C(=O)c1csc(-c2ccc(C)cc2)n1 (stereo not drawn),-3.515
17,CC(=O)c1cc(CC(=O)NCc2ccsc2)cs1,-1.009
18,O=C(O)C(F)(F)F.O=C(c1ccccc1)N1C[C@H]2CCC[C@@]2(COCc2ccncc2)C1,12.44
19,Cc1ccccc1-c1cncc(C2CCN(C(=O)CN(C)C)CC2)n1,-14.47
20,COc1ccc(NC(=O)N2CCC(c3nnc[nH]3)CC2)cc1C,-18.03
21,CC(=O)N1CCN(c2cc(CCNC(=O)C(C)C)nc(C3CC3)n2)CC1,74.84
22,CC(C)c1nccn1C1CCCN(C(=O)c2ccc3[nH]nnc3c2)C1 (stereo not drawn),-9.073
23,Cc1cc(N(C)Cc2cc(C)on2)n2nc(C)c(C)c2n1,-5.11
24,O=C(c1cc(Br)ccc1-n1cnnn1)N1CCCCC1,184.2
25,CC(=O)N(Cc1ncc(C)o1)C1CCN(Cc2sc(C)nc2C)C1 (stereo not drawn),115.4

row,Compound,Percent Effect [%]
1,Cc1cc(C(=O)N2CCCN(Cc3nccn3C)CC2)no1,89.63
2,COCCNC(=O)c1ccc(NCc2csc(C)n2)cc1Cl,103.1
3,C=C(C)COc1cccc(C(=O)N(C)Cc2cc(CC)no2)c1,-19.24
4,COCCNC(=O)[C@H]1C[C@@H]2CCN(CCc3ccccc3)C[C@@H]2O1.O=C(O)C(F)(F)F,-51.54
5,COc1ccc([C@@H]2NC(=O)N[C@H]3OCCC[C@H]32)cc1,92.15
6,O=C(Cc1ccc2c(c1)OCCO2)N1CCCC(n2ccnc2)C1 (stereo not drawn),5.657
7,COC(=O)CCN(CC1CCCO1)C(=O)Cc1ccc(OC)c(OC)c1 (stereo not drawn),2.857
8,CO[C@@H]1CN(C)S(=O)(=O)[C@@]12CCN(Cc1ccccc1)C2,116.7
9,CSc1cccc(CN(C)C(=O)C2CC(=O)N(CCN(C)C)C2)c1 (stereo not drawn),0.2115
10,CC(C)=CCN1CCN(Cc2nc3ccccc3[nH]2)[C@H]2CS(=O)(=O)C[C@H]21,-9.753
11,CCc1nc(C2CCCN2CCc2cccs2)no1 (stereo not drawn),-1.558
12,CCC(Nc1nnnn1-c1ccccc1)C(=O)NCc1cccs1 (stereo not drawn),-3.486
13,CN(Cc1ccco1)C(=O)C1CSCN1C(=O)C1CCC1 (stereo not drawn),111.9
14,O=C(c1ccno1)N1CCOC[C@H](Oc2ccccc2)C1,-14.73
15,CC(=O)N1CCO[C@@H]2CN(C(=O)c3ccccc3)CC[C@@H]2C1,-4.476
16,COc1ccccc1-c1nc(C(=O)N2CCOCC2)n2ccncc12,98.47
17,COCC(NC(=O)NCc1ccc(C)c(F)c1)c1ccco1 (stereo not drawn),5.842
18,COc1ncccc1CNC(=O)N1CCC(CNC(C)=O)CC1,18.77
19,COCCn1cc(NC(=O)N(CCC(N)=O)Cc2ccccc2)cn1,-7.009
20,NC(=O)NC(=O)CCn1ccc(-c2ccccc2)n1,-9.301
21,CNC(=O)Cc1nc(CNc2ccc(SC)c(F)c2)cs1,0.08952
22,Cc1cccc(CC(=O)NS(=O)(=O)c2ccc(F)c(F)c2)c1,-13.3
23,CN(C)CC(=O)N1CC(c2nn(C)c3nccnc23)C1,96.82
